Screen size: about 48,000 compounds; about 13,000 (27%) showed an effect of 50% or more. Some of the results follow.
The molecules below were run on Wolbachia pipientis (assay: Anti-Wolbachia Cell-Based Screen). Conditions: 5 µM.
Format: functional
Parameters: scale not given: in the data most compounds retested in dose-response had high values

| Compound | Percent Effect |
| --- | --- |
| COCC(=O)N1CCCN(Cc2c(C)nc3ccc(Cl)cn23)CC1 | -0.9556% |
| Clc1ccc(N2CCC(C3CCN(Cc4cccnc4)CC3)C2)nc1 (stereo not drawn) | 4.175% |
| O=C1C(NCc2nnc3n2CCCC3)CCN1CC(F)(F)F (stereo not drawn) | -0.8085% |
| CCc1nnc2n1CCN(Cc1nc(-c3ccoc3)no1)C2 | -0.9507% |
| O=C(O)C1(n2cccn2)CCN(c2nc(-c3ccccc3)no2)CC1 | -0.7442% |
| NC(=O)c1noc(Cn2ccc3ccccc3c2=O)n1 | -17.09% |
| Cc1ccc2c(c1)C(=O)CC1(CCN(Cc3ccccc3)CC1)O2 | 106.6% |
| COc1cccc(-c2cc(NCCO)nc3[nH]ccc23)n1 | 17.98% |
| Cc1cnn(CC(C)NCc2ccc(OCc3ccncc3)cc2)c1 (stereo not drawn) | 2.463% |
| CS(=O)(=O)c1ccc(CN2CCCCC2c2ccc(F)cc2)cc1 (stereo not drawn) | 14.88% |
| O=C(NCCCNc1ccccc1)c1scnc1Cl | 2.651% |
| CCc1nc(CN2CCCC(NCc3nc(C)c(C)o3)C2)no1 (stereo not drawn) | 135.7% |
| CNC(=O)c1cccnc1NCc1ccc(-n2cccn2)cc1 | -16.78% |
| NC(=O)CN1CCCC(CCCc2ccccn2)(C(N)=O)C1 (stereo not drawn) | 100.4% |
| CCCSc1nc(O)c(CC)c(=O)n1-c1ccccc1 | -0.2298% |
| CCN(CC)c1ncccc1CNC(=O)c1cnn(CC)c1 | -6.3% |
| CNC(=O)c1cccc(C2CNCCN2C(=O)C2CCNCC2)c1 (stereo not drawn) | 105.9% |
| Cc1ccc2oc(CNC(C)c3nnc4n3CCCC4)cc2c1 (stereo not drawn) | -13.95% |
| Cc1nc(CN2CCCN(CC(=O)N(C)CCC#N)CC2)no1 | 3.648% |
| C[C@@H]1CC[C@@H](C)N1C(=O)c1cc(COc2ccccc2)[nH]n1 | 96.55% |
| Cc1cnc(N2CC[C@@H]3O[C@H](COCc4ccccn4)CC[C@@H]32)nc1.O=C(O)C(F)(F)F.O=C(O)C(F)(F)F | -4.87% |
| CCSc1cc(C(=O)N(CC(F)F)C(C)C)ccn1 | -6.776% |
| CC(C)c1csc(C2CCCN(C(=O)c3ccc(=O)n(C)c3)C2)n1 (stereo not drawn) | 2.326% |
| CN(Cc1cccnc1)c1nc(-c2ccccn2)nc2c1CCNCC2 | -5.428% |
| COC(=O)c1ccc(S(=O)(=O)N(C)CC(N)=O)c(Cl)c1 | -3.285% |
| Cc1nc(C(C)(C)NC(=O)Nc2ccncc2)no1 | -5.529% |

| Compound | Percent Effect |
| --- | --- |
| Cc1cccc(S(=O)(=O)N2CCC3(CC2)CC(N(C)C)CO3)c1 (stereo not drawn) | -10.34% |
| Cc1cc(C(=O)N2CCCC3(COCCN(CCN(C)C)C3)C2)no1.O=C(O)C(F)(F)F.O=C(O)C(F)(F)F (stereo not drawn) | -4.031% |
| COc1ccc(-c2nnc(CN3CCCC3Cn3cncn3)o2)cc1 (stereo not drawn) | 93.03% |
| CN1CCc2c(sc3c2C(=O)NC(/C=C/c2ccccc2)N3)C1 (stereo not drawn) | 102.8% |
| c1cncc(OCc2noc3c2CN(Cc2ccoc2)CC3)c1 | 7.434% |
| Cc1ccn(-c2ccc(NCc3ccccc3F)nn2)n1 | -4.619% |
| CN1C[C@@H](NC(=O)C(C)(C)C)C[C@H]1C(=O)NCc1ncc[nH]1 | -5.014% |
| COC(=O)c1cc(OCC2CCC2)cc(C(=O)N[C@H]2CC[C@H](O)CC2)c1 | -10.19% |
| CCc1ccc(C(=O)N2CCCC(n3cncn3)C2)o1 (stereo not drawn) | -14.61% |
| CCC(=O)N1CCC[C@]2(C(=O)N(C)C)CN(c3ccccn3)C[C@@H]2C1.O=C(O)C(F)(F)F | 98.59% |
| CCc1ncc(C(=O)N(CC)CCOC)cn1 | -25.3% |
| O=C(CN1CCOc2ccc(Cl)cc21)NCc1ncc[nH]1 | -5.45% |
| CCNC(=O)O[C@H]1COCCN(c2nc3ccccc3s2)C1 | 2.544% |
| Cc1noc([C@@H](C)NCc2cccc(Cl)c2)c1C(=O)O.Cl | -9.594% |
| O=C(O)C(F)(F)F.O=C(c1ccccc1)N1CCC2(CCCN2c2ncccn2)CC1 | 93.81% |
| CN(C)C(=O)c1nc(CN2CC(c3ccccc3)CC2=O)no1 (stereo not drawn) | 7.307% |
| CCc1cc(NCCNC(C)=O)nc(N2CCCC2)n1 | 3.61% |
| O=C(Cc1cc(-c2ccc3c(c2)OCCO3)on1)NCc1ccccn1 | 5.76% |
| Cc1ccc(C(=O)N(C)CC(=O)NCC(F)(F)F)cn1 | 99.88% |
| O=C1CN(C(=O)C2CCCCC2)CC(O)CN1Cc1ccc(Cl)cc1 (stereo not drawn) | 110.4% |
| CCOCCn1nc(C)cc1C(=O)N(C)Cc1cccc2ncccc12 | 6.003% |
| FC(F)(F)CCN(Cc1ccon1)C1CCC1 | 0.2197% |
| COc1ccc(N2CCN(C(=O)Cn3nccc3C)CC2(C)C)cc1 | 3.492% |
| COc1c(CNC2CCN(CC(=O)NC3CC3)CC2)c(C)nn1C | -12.1% |
| CCn1cc(CN2CCCN(C(=O)c3c(C)oc(C)c3C)CC2)cn1 | 105.9% |
| O=C1N(Cc2cccc(F)c2F)CCCC1(O)CNCc1ccccc1 (stereo not drawn) | 16.03% |

| Compound | Percent Effect |
| --- | --- |
| CCOCCC(=O)Nc1cc(C)cnc1OC | 1.473% |
| Cc1cccc(N(CCC(N)=O)CC(=O)Nc2ccccc2)c1 | 2.508% |
| N#Cc1cccnc1NC1CCN(c2ccccc2OC(F)F)C1=O (stereo not drawn) | -11.66% |
| CCc1cc(C(=O)N2CCC(Nc3ccc(C)nn3)CC2)sc1C | -9.138% |
| CN1[C@H](CN2CCCC2)C[C@@H]2CN(C(=O)Cc3ccsc3)CC[C@@H]21.O=C(O)C(F)(F)F.O=C(O)C(F)(F)F | 88.77% |
| COCCN(CCN(C)C)C(=O)NC1CCc2ccccc2C1 (stereo not drawn) | -2.569% |
| CC1CN(C)c2ccccc2CN1C(=O)c1cc[nH]c(=O)c1 (stereo not drawn) | -17.5% |
| C=C(C)COc1cccc(CNCc2nc3ccccc3c(=O)[nH]2)c1 | -21.19% |
| CNc1ncc(C(=O)N2CC[C@@](O)(C3CCOCC3)[C@H](C)C2)cn1 | -7.674% |
| O=C(CN1C(=O)CCC1=O)N1CCC(S(=O)(=O)Cc2ccco2)CC1 | 3.229% |
| Cc1cccnc1CN1CC[C@H](Oc2cccc(F)c2)[C@@](C)(O)C1 | 112.2% |
| CC(C(=O)N1CCCN(Cc2cnn(C(C)C)c2)CC1)n1ccnc1 (stereo not drawn) | 86.84% |
| Cc1cccc(C(=O)N2CCCCC2c2[nH]ncc2S(C)(=O)=O)c1 (stereo not drawn) | 98.38% |
| O=C(NCCc1ccccn1)NC1CCN(c2ccccc2)C1=O (stereo not drawn) | 10.23% |
| CCCC(=O)NC(C)c1nnc2n1CCC2 (stereo not drawn) | 66.57% |
| Cc1ncsc1C(=O)NCc1ccc(-c2n[nH]cc2C(=O)N(C)C)cc1 | 72.18% |
| Cc1cccc(C2(CNC(=O)C(C)NC(N)=O)CCCC2)c1 (stereo not drawn) | -11.64% |
| CCOCc1ccccc1NC(=O)NCC(C)(O)c1ccsc1 (stereo not drawn) | -1.013% |
| CC(=O)N1CCN(C(=O)c2cnc(OC(C)C)c(Cl)c2)CC1 | -40.95% |
| COc1ccc(S(=O)(=O)NC(=O)C(C)OC)c(OC)c1 (stereo not drawn) | 36.91% |
| Cc1noc(C)c1C(=O)NCC1CCCCN1Cc1ccccc1 (stereo not drawn) | 1.84% |
| Cc1nnc(SC2CCN(c3sccc3C#N)C2=O)[nH]1 (stereo not drawn) | 106.7% |
| COc1ccc2nc(NC(=O)c3c(C(=O)O)cnn3C)sc2c1 | 107.5% |
| Cc1cc(C(=O)N(C)CC(F)(F)C(F)(F)F)ccc1-n1cncn1 | -4.765% |
| CCNC(=O)NC(=O)CNc1cc(C#N)ccc1OCC | 107.7% |
| Cc1nn(C)c(C)c1CC(=O)N1CCCC(n2cccn2)C1 (stereo not drawn) | -0.59% |

| Compound | Percent Effect |
| --- | --- |
| Cn1c(=O)c2cc(C(=O)NCCc3ccccc3)ccc2n(C)c1=O | 97.39% |
| Cc1ccc(C(=O)CCC(=O)N2CCC(c3nncn3C)CC2)cc1 | -0.3599% |
| Fc1ccccc1CN1CCC(c2noc(-c3ccccn3)n2)CC1 | 178% |
| CN(C)CCCNC(=O)C(c1cccc(F)c1)N(C)C (stereo not drawn) | 6.227% |
| O=c1[nH]nc(SCC2CCCO2)n1C1CC1 (stereo not drawn) | -2.947% |
| CS(=O)(=O)c1ccccc1C(=O)NCC1Cc2ccccc2O1 (stereo not drawn) | -10.07% |
| CC(=O)c1cc(CN2C[C@H]3CC[C@@H]2CN(S(C)(=O)=O)C3)cs1 | 11.24% |
| NC(=O)NC(CC(=O)N1CCc2sccc2C1)c1ccccc1F (stereo not drawn) | 105.1% |
| COc1ccccc1C1(CNc2ccnc(C(=O)N(C)C)c2)CC1 | 15.85% |
| CC(C)(C)n1ccc(C(=O)N2CCCC(c3ncc[nH]3)C2)c1 (stereo not drawn) | -9.494% |
| CCC1=N[C@@]2(CC[C@@H]3CN(C(=O)NCC(C)C)C[C@@H]32)C(=O)N1CC(C)C | -11.82% |
| CCOc1ccc(-c2ccnc(C3CC3)n2)cc1C(=O)O | 5.09% |
| Cc1nc(-c2noc3ccc(C(=O)NCCN(C)C)cc23)co1 | -5.984% |
| CC[C@@H]1N(Cc2nccs2)CCC[C@]12CCC(=O)N2C.O=C(O)C(F)(F)F | 109.2% |
| CS(=O)(=O)NC1CCN(C(=O)CCn2cccn2)CC1 | -7.028% |
| Cc1ccc(F)cc1NC(=O)CCn1cncn1 | -7.237% |
| Cc1ccc(CN(CCN(C)C)Cc2nc3ccccc3[nH]2)s1 | -0.2455% |
| COCCN(Cc1nccs1)C(=O)c1cc(-c2ccc(C)s2)n[nH]1 | -12.01% |
| O=C(c1cncc(Br)c1)N1CCCc2ccc(F)cc21 | 6.203% |
| CC(C)OCCCNC(=O)CN1CCC(N2CCN(C)C2=O)CC1 | -1.952% |
| CC(=O)Nc1ccc(OCc2noc(C(=O)N3CCCCCC3)n2)cc1 | 101% |
| CCc1nccn1C1CCCN(C(=O)CCCc2ccccn2)C1 (stereo not drawn) | 115.4% |
| CCc1nc(NS(=O)(=O)c2ccc(F)cc2Cl)no1 | 2.388% |
| CC(C)Oc1ccc(CNC(=O)CC(F)(F)F)cc1F | 4.736% |
| O=c1[nH]c(CN2CCOC(Cn3cccn3)C2)nc2ccccc12 (stereo not drawn) | 108.3% |

From ChEMBL document CHEMBL3988442, “University of Dundee, Small-Polar-MMV Screening Library” (2021)
